# Laboratory results reported in the supplement of paper PMC6555819.
# What was measured:
# Experiment in all cases: PBM binding z-score (relative to random genomic background probes); higher = stronger binding; sequences stand for … in GC…GCGATTGACAGCGTAGAATGAAGG
# [1] = tested on: RARb homodimer (NR concentration 270 nM)
# Summary of the method: (§1)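 On custom Agilent 4×180K arrays, double-stranded probes with 34-nt variable regions carried direct-repeat seeds, single-nucleotide variants, half-site ablations or random human genomic background. Ligand-free nuclear receptor dimers were applied for 1 h, and binding was read with antibodies against each partner (one per run). Binding z-scores come from regression-normalized fluorescence, with the random background probes as reference.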
# [2] = tested on: RARg:RXRa (NR concentration 270 nM, RXRa partner concentration 90 nM)
# Summary of the method: as §1
# [3] = tested on: RARg homodimer (NR concentration 270 nM)
# Summary of the method: as §1
# [4] = tested on: RXRa DBDmut IVT, anti-RXR (DBD mutation: RXRa K156A/R161A, NR concentration 90 nM)
# Summary of the method: as §1
# [5] = tested on: RXRa homodimer (NR concentration 180 nM)
# Summary of the method: as §1
# [6] = tested on: THRa:RXRa (NR concentration 90 nM, RXRa partner concentration 90 nM)
# Summary of the method: as §1
# [7] = tested on: THRa homodimer (NR concentration 90 nM)
# Summary of the method: as §1
# [8] = tested on: VDR homodimer (NR concentration 270 nM)
# Summary of the method: as §1
Sequence,PBM binding z-score [1],PBM binding z-score [2],PBM binding z-score [3],PBM binding z-score [4],PBM binding z-score [5],PBM binding z-score [6],PBM binding z-score [7],PBM binding z-score [8]
TCGAGTAGGTTACCAATGGAGCATTCAGCTTTCT,-0.304,0.18,0.258,0.293,0.319,-0.213,-0.898,-0.759
GCTAGTTGGTCAGTAAAAGGTCACACAACGGTCG,5.29,5.75,5.52,0.797,5.56,3.76,1.74,1.75
GCTGCTAGGTCAGCTGATGGTCAGCTAAAGCTCG,2.88,3.97,4.38,0.423,0.813,1.83,-0.0581,-1.09
ATATGTAGGTTACATCCGGGTCAATCAGGCTATG,3.12,3.95,2.2,0.665,3.37,3.8,2.33,1.72
GCAGACAGGTGAAACGCAGGTAAGTCAGGGTGGC,0.216,0.37,0.249,-0.846,0.479,0.9,-0.575,-0.728
CCGACTGGGGCATAAGGGTACCATAAGCCAGCCC,0.3,0.401,0.239,-0.871,0.269,-0.0868,-0.457,-0.543
CCTACTAGGCCAAAAAGGTCATTGATGCCGATAA,4.74,4.81,4.61,1.38,4.95,3.35,0.809,2.99
CCTCCAAGGTCAAGGTCAGTGAAAGAGACTCGAA,5.05,6.52,7.43,3.49,6.09,4.18,3.64,2.98
CCTACTGGGCCACGAAAGGTCTTTGATTCAGTGA,1.03,0.285,0.261,-0.372,0.067,1.06,-0.141,-0.432
GCTAGTTAGTCAGTAAAAGGTCACACACCGGTCG,5.02,4.93,4.43,0.44,5.22,3.49,1.36,1.62
CAGCCTAGGTCAGGGACAGTATAGGAGGAACGTT,2.6,3.02,3.8,0.364,1.77,2.37,0.952,0.0373
ACTATTAGTAGAGACGAGGGCAACCGATAGGTTG,0.968,0.616,0.804,0.392,0.661,0.934,0.11,0.675
CGTTCAAGGTCAGAGAGGTCAGTGAATGCCGAGT,5.35,6.32,7.17,3.83,5.61,4.37,3.21,5.8
ATCTGTAGGTAAAGATAGTTCAGTGAATGCAAAT,0.933,0.435,0.657,-0.108,0.326,0.527,-0.0674,0.568
GGAACGAGGGCAAAGTTGAGAGCATCTGTCGACG,1.51,2.51,1.87,2.46,2.33,1.53,-0.419,1.38
TCTAGTTGGTCACGGAGCTCACACACGACGGGTA,0.591,1.04,1.24,0.372,0.925,-0.123,-0.466,-0.521
GCTGCTAGGTCAATTGATGGTCAGCTAAAGCTCG,2.95,4.28,4.03,1.37,1.95,2.22,-0.157,-0.476
CCGACTGGCGCAAGGTTACCATAACGCACAGCCA,0.818,0.543,0.602,0.0804,0.892,1.23,0.443,-0.0582
TCTGCTAGGTCAGTTGGTCAGCTGACGAGCTGCC,2.33,2.98,4.14,0.382,0.854,1.31,-0.308,-1.1

Sequence,PBM binding z-score [1],PBM binding z-score [2],PBM binding z-score [3],PBM binding z-score [4],PBM binding z-score [5],PBM binding z-score [6],PBM binding z-score [7],PBM binding z-score [8]
TGAATGAGGCTATAAGATCAGGGAACGTTGCAAA,-0.742,-0.102,0.256,-1.09,-0.0491,-0.134,-0.324,-0.554
GCTCGGAGGACAAGGTCCGAGCTTTGTCCGTAGA,0.2,-0.185,0.242,-0.26,-0.792,0.554,-0.414,-0.775
GCGACTGGGGCATCAGCAGGTTTCCATAACTTAA,0.345,-0.102,-0.261,0.099,-0.0783,-0.0527,-0.144,0.168
TCTACTAGGTCAACGATGGTCAGCTAATCTGCTA,3.59,4.28,5.16,1.89,3.07,3.2,1.37,0.629
CCTGTTAGGTCATGGTCAGCTAATCTACAGTATG,3.36,4.05,4.61,2,2.89,3.73,2.91,0.791
ATATCTAGGTTAAGGGTCATTCAGGTTGGTTCGC,3.97,4.82,3.86,2.66,5.68,3.82,2.49,4.63
ATACCAAGGTGATCGTAAGGTCGTTGATACTAAC,2.01,2.35,0.817,0.559,1.68,3.44,3.08,2.23
CCTACTGGGCCAAGAAAGGTCATTGATTCAGTGA,4.44,3.99,3.46,0.261,4.4,3.43,0.419,2.23
ACTTGCAGGCCAAGGGTCACTCAAGATTAGTCCG,4.01,4.38,3.9,0.954,4.47,2.89,0.244,1.36
CCTGCTGGGCCAAAGGTCATTGATTCCAATGCTC,4.53,5.82,4.91,1.48,6.37,3.2,0.638,2.24
TCTCGGAGGACACGAAAGGTCAGACCTCGACATC,4.65,4.84,5.27,1.39,4.1,3.73,1.55,1.14
ATCTCTAGGTAAAGTTAGTTCAGTGAATGCAAAT,0.802,0.673,0.531,0.563,0.331,1.94,0.737,1.35
CCTAGTTGGTCAGGAGCTCACACACCGGATATGA,0.161,0.446,0.601,-0.0483,0.0648,-0.298,-0.103,0.545
TCATATAGATAATACAGGTGAAAGTCGGCATCTA,0.362,0.456,0.632,2.07,1.02,0.394,0.216,0.608
ATATGTAAGTTAGCTGGGGTCATTCAGACTAGGC,3.29,3.58,2.19,1.95,5.13,4.31,3.21,4.9
TCTAGATGGTCACGGAGGTCACACACGACGGGTA,4.54,4.93,4.89,0.905,5.34,3.85,2.6,3.63
ACTTACGGGTCATCGAGGTTATAGCACGCGTATA,3.64,5.43,4.96,2.98,6.18,4.03,1.28,4.26
TCATATAGGTAAAGGTGAAAATCGAACGATATGA,0.939,1.56,1.28,0.781,1.98,0.991,-0.415,-0.256
ACTAGCAGGCCAAGTTTGGGTCATTCAAACAAAG,2.24,2.22,1.29,-0.125,0.803,2.55,0.849,0.69

Sequence,PBM binding z-score [1],PBM binding z-score [2],PBM binding z-score [3],PBM binding z-score [4],PBM binding z-score [5],PBM binding z-score [6],PBM binding z-score [7],PBM binding z-score [8]
CCTACTGGGCCATCAAGTCATTGATATCAACGTT,0.27,0.122,0.368,0.0115,-0.103,-0.116,-0.0575,-0.205
GCTATTAGTTGAAAGGGCCACCGAATGATTCTCG,1.19,0.331,0.583,0.436,0.34,0.0196,-0.402,0.169
TCTTGTAGATCAATAGCGGTTAAGAAAGTGCGCT,-0.0533,0.105,-0.0407,0.457,0.288,0.011,-0.478,0.0262
CGTCCAGGGTCAAAGGTCAGTGAAGAGATGACGG,5.11,8.3,7,2.98,9.93,4.54,1.48,3.04
CCGAATAGGTTATGGGGCATTCAGGCAACGGTGA,1.11,1.06,0.917,0.132,1.31,0.696,-0.0047,-0.175
GCGACTAGGGCATCAGCAGGTTACCATAACTTAA,0.836,1.12,0.817,0.0692,0.47,0.885,0.0227,-0.299
ACAGACAGGTGATGAAGGTAACTCCGGCTATCAT,0.376,0.136,0.355,-0.394,0.346,0.328,0.183,-0.00954
CGAACGAGGGCATGAGTTGATAGCGAATGCCGAT,0.689,1.25,1.69,2.41,1.09,1.09,-0.229,1.5
CCTACTGAGCCATCAGGTCATTGATATCAACGTT,2.7,1.5,1.69,1.17,1.42,3.37,3.52,2.2
CATACAGGGTCAACTAGGCCAGAGTAGGGACGGC,3.62,5.7,5.42,2.74,6.54,3.74,1.5,2.36
CCTAGTTGATCAAGGTCACACACGCTATAGGTAC,4.44,4.24,4.06,2.8,4.2,4.25,4.11,4.32
CCTATTAGTTGACCATAAGGGCAACCGTAGCTCG,1.93,1.09,1.25,0.707,0.63,1.92,1.29,0.902
ATATGTAGGTTAAGGGTCATTGAGGTTGGTTCGC,4.17,4.87,3.36,1.89,6.28,3.55,2.06,4.8
TCATATAGGTAATACACGTGAAAGTCGGCATCTA,0.355,0.577,0.604,1.92,0.939,0.156,-0.0139,0.589
CCAGACAGGTGAGATGGTAACTCAGCCTCGATTA,0.103,0.164,0.225,-0.124,-0.0452,-0.143,0.146,0.202
CGTCCAAGGTCAATGCTAGGTCAGTCAAAGCATT,5.08,7.7,6.73,3.62,5.82,4.52,2.99,3.23
CCGTCTGGGGCAAAGGTTACCATACTCAGTACGA,2.21,3.55,1.87,0.589,3.51,1.74,-0.0764,-0.106
AGTATGAGGTTATACGTAGATCAGGGAAGAAAGT,0.828,1.81,1.26,1.67,2.18,2.4,0.869,0.823
